Experimental data reported in PubChem BioAssay (NCI).
This is part of a sample that, as a whole, favours compounds with a hit. Of some 83,000 tested, about 20% had one in any assay.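 For each line, cells grew in 96-well plates with the test compound present at a single concentration for 48 hours.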 Activity calls are given as the source filed them. How the source made its calls: active means growth percent below 10; inactive means the rest.

Assays:
Assay in all cases: NCI-60 one-dose screen, 48 h (100 = growth as untreated, 0 = no growth, -100 = all killed)
Settings in all cases: 10 µM unless noted
NCI-H23 lung = system: NCI-H23 lung
NCI-H226 lung = system: NCI-H226 lung
NCI-H322M lung = system: NCI-H322M lung
HOP-62 NSCLC = system: HOP-62 NSCLC
NCI-H460 lung = system: NCI-H460 lung
HOP-92 NSCLC = system: HOP-92 NSCLC
NCI-H522 lung = system: NCI-H522 lung
A549/ATCC NSCLC = system: A549/ATCC NSCLC
786-0 renal = system: 786-0 renal
COLO 205 colon = system: COLO 205 colon
DU-145 prostate = system: DU-145 prostate
K-562 leukemia = system: K-562 leukemia
MALME-3M melanoma = system: MALME-3M melanoma
MDA-MB-231 breast = system: MDA-MB-231 breast
RXF 393 renal = system: RXF 393 renal
SF-268 CNS = system: SF-268 CNS
SF-295 CNS = system: SF-295 CNS
SF-539 CNS = system: SF-539 CNS
UACC-257 melanoma = system: UACC-257 melanoma
M14 melanoma = system: M14 melanoma

Measured: growth

COc1cc(/C=C2\C(=O)Nc3ccc(Br)cc32)cc(OC)c1OC
active: A549/ATCC NSCLC -4.21% | RXF 393 renal -13.6%
inactive: NCI-H23 lung 63.5% | NCI-H226 lung 77.1% | NCI-H322M lung 76.1% | HOP-62 NSCLC 85.2% | NCI-H460 lung 73.3% | HOP-92 NSCLC 48.2% | NCI-H522 lung 47% | 786-0 renal 84.9% | COLO 205 colon 70.8% | DU-145 prostate 91.8% | K-562 leukemia 32.6% | MALME-3M melanoma 88.6% | MDA-MB-231 breast 65.5% | SF-268 CNS 84% | SF-295 CNS 68.6% | SF-539 CNS 85.6% | UACC-257 melanoma 17.2% | M14 melanoma 79.2%

NCCOc1ncccc1/C=C1\c2ccccc2-c2ccc(C(F)F)cc21
inactive: NCI-H23 lung 42.3% | NCI-H226 lung 61.8% | NCI-H322M lung 98.8% | HOP-62 NSCLC 39.9% | HOP-92 NSCLC 49.6% | NCI-H522 lung 79% | A549/ATCC NSCLC 20.9% | 786-0 renal 56.4% | COLO 205 colon 48.9% | DU-145 prostate 13.1% | K-562 leukemia 16.5% | MALME-3M melanoma 61.6% | MDA-MB-231 breast 35.3% | RXF 393 renal 61.5% | SF-268 CNS 54.3% | SF-295 CNS 53.7% | SF-539 CNS 49.3% | UACC-257 melanoma 102% | M14 melanoma 64.5%
active: NCI-H460 lung 9.8%

COc1cc(C(=O)c2cc(C)c3[nH]c4ccc(O)cc4c3c2C)cc(OC)c1OC
active: NCI-H460 lung 8.93% | COLO 205 colon 7.01% | DU-145 prostate -13.4% | K-562 leukemia 7.07% | MALME-3M melanoma -8.11% | SF-295 CNS 9.6% | SF-539 CNS 1.71%
inactive: NCI-H23 lung 31.4% | NCI-H226 lung 53% | NCI-H322M lung 33.7% | HOP-62 NSCLC 40.1% | HOP-92 NSCLC 32.2% | NCI-H522 lung 33.7% | A549/ATCC NSCLC 22.7% | 786-0 renal 13.8% | MDA-MB-231 breast 28.3% | RXF 393 renal 31.9% | SF-268 CNS 24% | UACC-257 melanoma 64.8% | M14 melanoma 22.3%

CNc1nc2c(s1)C(c1cccc(F)c1)CC(=O)N2 (stereo not given)
inactive: NCI-H23 lung 100% | NCI-H226 lung 90.3% | NCI-H322M lung 99.1% | HOP-62 NSCLC 93.3% | NCI-H460 lung 106% | HOP-92 NSCLC 93.4% | NCI-H522 lung 87.4% | A549/ATCC NSCLC 106% | 786-0 renal 97.4% | COLO 205 colon 110% | DU-145 prostate 106% | K-562 leukemia 95.6% | MALME-3M melanoma 110% | MDA-MB-231 breast 104% | RXF 393 renal 93.9% | SF-268 CNS 94.1% | SF-295 CNS 104% | SF-539 CNS 92% | UACC-257 melanoma 107% | M14 melanoma 106%

CCCCn1c(=O)c(-c2cc(-c3ccc(Cl)cc3)nc(-c3ccc(Cl)cc3)c2)cc2cc(Cl)ccc21
inactive: NCI-H23 lung 105% | NCI-H226 lung 104% | NCI-H322M lung 96% | HOP-62 NSCLC 104% | NCI-H460 lung 108% | HOP-92 NSCLC 94.2% | NCI-H522 lung 99.3% | A549/ATCC NSCLC 101% | 786-0 renal 106% | COLO 205 colon 109% | DU-145 prostate 112% | K-562 leukemia 102% | MALME-3M melanoma 104% | MDA-MB-231 breast 84.6% | RXF 393 renal 118% | SF-268 CNS 98.4% | SF-295 CNS 103% | SF-539 CNS 103% | UACC-257 melanoma 96.1% | M14 melanoma 101%

CN(C)CCS(=O)(=O)Nc1cc(-c2ccc3ncc(C#N)c(Nc4ccc(F)c(Cl)c4)c3c2)cnc1Cl
active: NCI-H23 lung -28.5% | NCI-H226 lung -15.2% | NCI-H322M lung -54.5% | HOP-62 NSCLC 0.0433% | NCI-H460 lung 0.906% | HOP-92 NSCLC -17.9% | NCI-H522 lung -39.8% | A549/ATCC NSCLC -30.5% | 786-0 renal -20.1% | COLO 205 colon -80.8% | DU-145 prostate -10.3% | K-562 leukemia 6.62% | MALME-3M melanoma -50.5% | MDA-MB-231 breast -39.5% | RXF 393 renal -56% | SF-268 CNS -41% | SF-295 CNS -19% | SF-539 CNS -36.4% | UACC-257 melanoma -17.3% | M14 melanoma -40.4%

CC1(C)C2CC1C1(/C=N/NC(N)=S)C(C2)C(C#N)(C#N)C1(C#N)C#N (stereo not given)
inactive: NCI-H23 lung 89.4% | NCI-H226 lung 109% | NCI-H322M lung 98% | HOP-62 NSCLC 108% | NCI-H460 lung 98.9% | HOP-92 NSCLC 55.5% | A549/ATCC NSCLC 96.4% | 786-0 renal 81.7% | COLO 205 colon 65.4% | DU-145 prostate 82.6% | K-562 leukemia 13.6% | MALME-3M melanoma 67% | MDA-MB-231 breast 57.3% | RXF 393 renal 71.7% | SF-268 CNS 97.4% | SF-295 CNS 111% | SF-539 CNS 101% | UACC-257 melanoma 79.9% | M14 melanoma 87.6%
active: NCI-H522 lung -60.7%

CNc1nc2c(s1)C(c1cc(F)ccc1F)CC(=O)N2 (stereo not given)
inactive: NCI-H23 lung 85.9% | NCI-H226 lung 84.8% | NCI-H322M lung 92.2% | HOP-62 NSCLC 69.1% | NCI-H460 lung 82.3% | HOP-92 NSCLC 85.5% | NCI-H522 lung 51.3% | A549/ATCC NSCLC 87% | 786-0 renal 83.9% | COLO 205 colon 83.7% | DU-145 prostate 76.3% | K-562 leukemia 18.5% | MALME-3M melanoma 70.2% | MDA-MB-231 breast 69.6% | RXF 393 renal 75.5% | SF-268 CNS 79.3% | SF-295 CNS 87.4% | SF-539 CNS 53.8% | UACC-257 melanoma 86.7% | M14 melanoma 47.3%

C(=N/Nc1ncnc2nc[nH]c12)/c1ccccn1
inactive: NCI-H23 lung 47.6% | NCI-H226 lung 39.9% | NCI-H322M lung 22.4% | HOP-62 NSCLC 23.6% | NCI-H460 lung 55.8% | HOP-92 NSCLC 19.4% | NCI-H522 lung 35.7% | A549/ATCC NSCLC 35.2% | 786-0 renal 21.4% | COLO 205 colon 26.1% | DU-145 prostate 32.1% | K-562 leukemia 24.8% | MALME-3M melanoma 46.4% | MDA-MB-231 breast 53.7% | RXF 393 renal 66.8% | SF-268 CNS 26.6% | SF-295 CNS 20.1% | SF-539 CNS 20.6% | UACC-257 melanoma 51.5% | M14 melanoma 14.2%

Cc1ccc(/C=C(\C#N)n2nc3cccc(F)c3n2)cc1
inactive: NCI-H23 lung 83.7% | NCI-H226 lung 92.9% | NCI-H322M lung 88.7% | HOP-62 NSCLC 93.9% | NCI-H460 lung 96.3% | HOP-92 NSCLC 55.7% | NCI-H522 lung 74.9% | A549/ATCC NSCLC 97.7% | 786-0 renal 83.7% | COLO 205 colon 122% | DU-145 prostate 97.8% | K-562 leukemia 80.5% | MALME-3M melanoma 93% | MDA-MB-231 breast 98.3% | RXF 393 renal 89.7% | SF-268 CNS 93.4% | SF-295 CNS 92.8% | SF-539 CNS 92.6% | UACC-257 melanoma 97.7% | M14 melanoma 98.2%

CC1=C(SCCC(=O)OC(C[Se]C2=C(C)C(=O)c3ccccc3C2=O)C(=O)NC(C)(C)C)C(=O)c2ccccc2C1=O (stereo not given)
active: NCI-H23 lung -42.7% | NCI-H226 lung -63.3% | NCI-H322M lung -79.8% | HOP-62 NSCLC -65.4% | NCI-H460 lung -59% | HOP-92 NSCLC -66.6% | NCI-H522 lung -48.2% | A549/ATCC NSCLC -40% | 786-0 renal -86.1% | COLO 205 colon -86.4% | DU-145 prostate -99% | K-562 leukemia 7.31% | MALME-3M melanoma -74.9% | MDA-MB-231 breast -58% | RXF 393 renal -89.1% | SF-268 CNS -96.2% | SF-295 CNS -30.9% | SF-539 CNS -99.8% | UACC-257 melanoma -88.1% | M14 melanoma -84.1%

COc1ccc(-c2nn(C(=O)c3cc(OC)c(OC)c(OC)c3)c3cc(N)ccc23)cc1
active: NCI-H460 lung 9.14% | NCI-H522 lung -12.6% | 786-0 renal 6.94% | COLO 205 colon -60.3% | K-562 leukemia 8.96% | SF-295 CNS 7.45% | SF-539 CNS -24%
inactive: NCI-H23 lung 34.1% | NCI-H226 lung 28.9% | NCI-H322M lung 53.4% | HOP-62 NSCLC 30.1% | HOP-92 NSCLC 50.1% | A549/ATCC NSCLC 18.1% | DU-145 prostate 10.1% | MALME-3M melanoma 68.2% | MDA-MB-231 breast 29.9% | RXF 393 renal 14.6% | SF-268 CNS 27.4% | UACC-257 melanoma 86.4% | M14 melanoma 24.4%

Oc1ccc(CCl)c2cccnc12
inactive: NCI-H23 lung 59.4% | NCI-H226 lung 101% | NCI-H322M lung 71.9% | HOP-62 NSCLC 92.8% | NCI-H460 lung 55% | HOP-92 NSCLC 89.2% | NCI-H522 lung 52.6% | A549/ATCC NSCLC 76.1% | 786-0 renal 97.6% | COLO 205 colon 35.9% | DU-145 prostate 88.1% | K-562 leukemia 43.9% | MALME-3M melanoma 37.3% | MDA-MB-231 breast 94.5% | RXF 393 renal 75.7% | SF-268 CNS 73.2% | SF-295 CNS 99% | SF-539 CNS 90.3% | UACC-257 melanoma 24.9% | M14 melanoma 61.6%

Cc1ccc2nc(NC(=O)CSc3nc(Cl)c(C#N)c(-c4ccccc4)n3)sc2c1
inactive: NCI-H23 lung 97.9% | NCI-H226 lung 107% | NCI-H322M lung 101% | HOP-62 NSCLC 102% | NCI-H460 lung 106% | HOP-92 NSCLC 95% | NCI-H522 lung 86.9% | A549/ATCC NSCLC 98.6% | 786-0 renal 103% | COLO 205 colon 110% | DU-145 prostate 113% | K-562 leukemia 99.7% | MALME-3M melanoma 104% | MDA-MB-231 breast 111% | RXF 393 renal 114% | SF-268 CNS 111% | SF-295 CNS 101% | SF-539 CNS 102% | UACC-257 melanoma 101% | M14 melanoma 97.9%

CN(C)CCNc1nc2ccccc2c2c(=O)c3cc(F)ccc3sc12
active: NCI-H460 lung -5.59% | COLO 205 colon -39.6% | K-562 leukemia -36.5% | MDA-MB-231 breast 6.88% | M14 melanoma -77.9%
inactive: NCI-H23 lung 58.6% | NCI-H226 lung 83.3% | NCI-H322M lung 53% | HOP-62 NSCLC 51.9% | HOP-92 NSCLC 10% | NCI-H522 lung 37.8% | A549/ATCC NSCLC 38.9% | 786-0 renal 54.1% | DU-145 prostate 28.1% | MALME-3M melanoma 81.9% | RXF 393 renal 40% | SF-268 CNS 45.6% | SF-295 CNS 71.7% | SF-539 CNS 45.3% | UACC-257 melanoma 91.9%
